# Assay outcomes deposited in PubChem by National Center for Advancing Translational Sciences (NCATS).
# a7 integrin act – qHTS for Activators of Integrin-Mediated Alleviation for Muscular Dystrophy; alpha7betagal myoblasts, beta-gal FDG fluorescence, 48 h; Potency, µM (doses to about 38.3 µM), most hits filed as activators; actives 0.064% (n = 350,000); AID 624291, 2012; note: nearly all actives have a fitted effect of over 60% in size
#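 Alpha7betagal+/- myoblasts (passage 13) were plated 16-24 hr, then exposed to compounds (1:260 dilution of DMSO stock) for 48 hours at 37C. After MPER lysis, β-galactosidase reporter activity was read as FDG fluorescence (ex 480/em 540) after 30 minutes.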
# D3 ag – qHTS of D3 Dopamine Receptor Agonist: qHTS; actives 0.58% (n = 410,000); D3R DiscoveRx beta-arrestin cells, luminescence, 90 min; AID 652048, 2013; max activation, %; in the data active = max activation above about 30%
# Target sequence (P35462 whole entry, looked up): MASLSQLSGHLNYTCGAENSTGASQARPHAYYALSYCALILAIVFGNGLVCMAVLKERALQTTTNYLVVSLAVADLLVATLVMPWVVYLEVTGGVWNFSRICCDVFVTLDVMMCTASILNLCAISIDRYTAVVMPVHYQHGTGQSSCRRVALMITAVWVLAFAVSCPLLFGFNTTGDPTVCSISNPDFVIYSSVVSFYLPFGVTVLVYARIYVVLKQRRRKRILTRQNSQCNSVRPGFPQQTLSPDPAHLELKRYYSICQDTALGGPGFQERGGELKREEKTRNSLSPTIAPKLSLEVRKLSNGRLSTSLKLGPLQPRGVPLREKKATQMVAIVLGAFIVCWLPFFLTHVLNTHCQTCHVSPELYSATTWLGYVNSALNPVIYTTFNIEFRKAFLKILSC
#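 Agonist mode: compounds and dopamine controls were applied to plated cells for 90 min at 37 degrees C after an overnight attachment at 1500 cells/well. Luminescent read-out followed 30 - 60 minutes at room temperature with DiscoveRx detection reagent.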
# D3 antag – qHTS of D3 Dopamine Receptor Antagonist: qHTS; D(3) dopamine receptor (Homo sapiens), P35462; D3R cells, DiscoveRx beta-arrestin luminescence, antagonist mode; hits give low values; max response, negative = inhibition, %; actives 2.5% (n = 360,000); in the data active = max response below about -50%; inconclusive = no clear call, values can overlap the other calls
#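 Cells plated overnight at 1500 cells/well, then exposed to library compounds with dopamine controls for 90 minutes at 37 degrees C. DiscoveRx reagent added for 30–60 minutes at room temperature; luminescence read, quantitative HTS format.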
# PTHR1 agonist – qHTS for PTHR1 Agonists: Primary Screen; HEK293 GP2 PTHR1 cells, GloSensor cAMP luminescence, 1 h; Parathyroid hormone/parathyroid hormone-related peptide receptor (Homo sapiens), Q03431; Potency, µM (highest dose often 115 µM), actives largely listed as activators; AID 743266, 2014; actives 0.075% (n = 410,000); note: nearly all actives have a fitted effect of over 55% in size
#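 HEK-293-derived GP2 cells expressing PTHR1 and a GloSensor cAMP reporter, 3,000/well, plated overnight, given luciferin plus IBMX (each 0.5 mM as added) for 1 h at 37 °C, then compound for 1 h at 37 °C. Luminescence was read after 15 min at room temperature.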
# MBNL1-CUG inh – qHTS Assay for Inhibitors of MBNL1-poly(CUG) RNA binding; Muscleblind-like protein 1 (Homo sapiens), Q9NR56; TR-FRET MBNL1-His/biotin-(CUG)12 binding, 665/545 ratio; Potency, µM (doses to about 57.5 µM), actives largely listed as inhibitors; actives 0.036% (n = 280,000); AID 2675, 2010; active = well fitted inhibition curve with a large enough effect in the signal ratio, with a control signal flat, not every such curve was filed as active; inconclusive = small, poorly fitted or top-dose-only effect, or effect the other way, or a change in a side signal; inactive = no such curve, though single readings can be large or run the other way; the % refers to the signal ratio
#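 TR-FRET between His-tagged MBNL1 and biotin-(CUG)12 RNA, detected with Tb anti-His antibody (0.055 ng/ul) and streptavidin-XL665 (5 nM), 60 min at room temperature. Compounds titrated 92 nM to 58 uM; 665/545 nm ratio normalized to buffer and complex controls.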
# CBFb RUNX1 block – qHTS Assay for Compounds Blocking the Interaction Between CBF-beta and RUNX1 for the Treatment of Acute Myeloid Leukemia. Runt-related transcription factor 1 (Homo sapiens) + Core-binding factor subunit beta …. AlphaScreen CBFb-His/RUNX1-biotin binding, biochemical. Potency, µM (highest dose often 59.8 µM), most hits filed as inhibitors. 230,000 tested, under 10 active
#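 Compounds were screened at multiple concentrations against a preformed CBF-beta(His)/RUNX1(biotin) complex (30 nM of each) for 15 min at room temperature, followed by 90 min with nickel and streptavidin beads and AlphaScreen reading.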
# A number is an active result; - = inactive; ? = inconclusive; . = not tested or not shown; ! = not confirmed by another sample; [ ] = another dose, or the depositor's remark. In the library only some 2.8% were active in any assay of this set; here they are far more common. Unless noted, calls come from the whole dose curve; as a rule, active = well fitted curve in the direction sought with a large enough effect; inconclusive = small, poorly fitted or top-dose-only effect, or another doubt; inactive = no such curve, though single readings can be large; an effect the other way counts as inactive or inconclusive.
SMILES,a7 integrin act,D3 ag,D3 antag,PTHR1 agonist,MBNL1-CUG inh,CBFb RUNX1 block
COc1ccccc1N1CCN(CC(=O)NCc2ccc(Cl)cc2)CC1,?,-,-70,-,-,.
Cc1ccc(OCCN2CCCCCC2)c(C)c1,-,-,?,-,?,-
COc1ccc(C2(OC)Oc3cc(OC)ccc3C(=O)C2(O)OC)cc1 (stereo not drawn),-,-,-,-,.,.
CCCCNc1c(-c2ccc(OC)c(SC(C)CC)c2)nc2cc(C)ccn12 (stereo not drawn),-,63,-,-,.,.
Cc1cccc(C)c1OCC(O)CN1CCc2ccccc2C1 (stereo not drawn),-,-,-67,-,.,.
COc1ccc(C(=O)Oc2ccc3ccc(=O)oc3c2)cc1,-,-,-,-,-,.
COc1ccc(OC)c(NC(=O)CN2CCc3ccccc3C2)c1,-,-,-,-,-,.
O=C(Nc1cccc(OC(F)(F)F)c1)c1ccc(-c2cccnc2)c2ccoc12,.,-,-,-,.,.
COc1ccc(-c2cc(=O)c3cc(C)ccc3[nH]2)cc1,-,-,-,-,-,-
CN(c1ccccc1)S(=O)(=O)c1nnc(NC(=O)c2ccco2)s1,-,-,-,-,-,.
CCN(CC)CCn1c(NCc2cccc(OC)c2)nc2ccccc21,-,-,-86,-,-,-
Cc1ccc2[nH]c3c(N4CCN(Cc5ccc6c(c5)OCO6)CC4)ncnc3c2c1,.,.,.,.,-,-
COc1cc(C(=O)NCCC2=CCCCC2)cc(OC)c1OC,-,-,-62,-,-,-
OC(COc1ccc(-c2ccccc2)cc1)CN1CCCCC1 (stereo not drawn),-,-,-,-,.,.
Cc1ccc(C(=O)NCC(=O)OCC(=O)c2ccc(C)c([N+](=O)[O-])c2)cc1,-,-,-,-,-,-
CCOC(=O)N1CCN(C(=O)Cn2c(=O)sc3ccccc32)CC1,-,-,-,-,-,-
OCCC1CN(Cc2cccc(C(F)(F)F)c2)CCN1Cc1ccccc1 (stereo not drawn),-,-,-72,-,-,-
CC1(C)CC(=O)C(C=Nc2ccccc2C(=O)O)=C(O)C1,-,-,-,-,-,-
COc1ccccc1N1CCN(CC(=O)Nc2ccc(CN3CCCCC3)cc2)CC1,-,-,-65,-,-,-
Cc1ccc(C)c(S(=O)(=O)N2CCN(C(=O)c3n[nH]c(=O)c4ccccc34)CC2)c1,-,-,-,-,.,.
C/C(=N\NC(=O)C1CC1)c1ccccc1O,-,-,-,-,-,-
Cc1ccc(C2C(C(=O)c3cc4ccccc4o3)=C(O)C(=O)N2CCN2CCOCC2)o1 (stereo not drawn),-,-,-56,-,-,-
Cn1c(=O)[nH]c(=O)c2c1[nH]c(=S)n2CCCc1ccccc1,-,-,-53.7,-,-,.
N#CC1(Nc2cccc(Cl)c2)CCCC1,-,-,-,-,.,.
Cc1cc(C)cc(CC(=O)N2CCC2(C)C(=O)NS(=O)(=O)c2ccc(C#N)cc2)c1 (stereo not drawn),.,70.4,-,-,.,.
SMILES,a7 integrin act,D3 ag,D3 antag,PTHR1 agonist,MBNL1-CUG inh,CBFb RUNX1 block
CN1CCN(C(=S)c2cn(CCOc3ccccc3F)c3ccccc23)CC1,-,-,?,-,-,-
CCn1c(SCC(=O)Nc2sc3c(c2C#N)CCC(C(C)(C)C)C3)nnc1-c1ccco1 (stereo not drawn),-,-,-,-,-,-
Cc1ccc2nc(-c3ccccc3)cc(C(=O)N3CCN(c4ccccc4O)CC3)c2c1,-,31,-,-,.,.
CN(C(=S)NC(=O)c1ccc(Br)o1)c1ccccc1,-,-,-,-,-,-
OC(COc1ccc(Cl)cc1)CN1CCC(Cc2ccccc2)CC1 (stereo not drawn),-,-,-75.8,-,-,.
Cc1ccc(C)c(-n2c(-c3csc(C)c3C)n[nH]c2=S)c1,-,-,-,-,-,-
c1ccc(N2CCN(Cc3ccc4c(c3)OCO4)CC2)nc1,-,47.3,?,-,.,.
C[C@@]12C(=O)OC(=O)[C@]1(C)C1CCC2O1,.,-,-87,-,.,.
CC(=O)Nc1cccc(-c2nnc(SCC(=O)c3cc([N+](=O)[O-])ccc3Cl)o2)c1,.,-,.,-,.,.
CC1CCN(C(=O)c2ccc(NC3=C(Cl)C(=O)N(Cc4ccccc4)C3=O)cc2)CC1,-,-,-53.0,-,.,.
O=c1c2c3c(sc2n(CCN2CCCC2)c(=O)n1Cc1ccco1)CCCCC3,-,-,-64,-,-,-
Cc1ccccc1CN1CCC(n2nccc2NC(=O)CCCc2ccccc2)CC1,-,-,-80,-,-,.
Cc1cccc(N2CCN(C(=O)C3CCN(c4ncnc5c4nc4n5CCCCC4)CC3)CC2C)c1 (stereo not drawn),-,35!,-,-,-,.
COc1ccc(NC(=O)c2cc(-c3cccnc3)nc3c(C)c(C)ccc23)c(OC)c1,-,48,-,-,-,-
OCCC1CN(CCCn2cccn2)CCN1C1CCCCC1 (stereo not drawn),-,-,-,-,-,-
CCOc1cc(CN2CCN(c3cccc(C(F)(F)F)c3)CC2)ccc1O,-,-,-86,-,-,-
CCN(Cc1cnn(C)c1)Cc1nc(Cc2ccccc2Cl)no1,-,42.2,-,-,-,-
C/C(=N/NC(=O)c1ccc(C(C)(C)C)cc1)c1ccccn1,-,-,-115,-,.,.
CC(=O)N1CCC2(CC1)OC(=O)C(C)=C2C(=O)NCc1ccc(Cl)cc1,.,-,.,-,.,.
O=S(=O)(c1ccc(OCC(O)CN2CCCCC2)cc1)N1CCOCC1 (stereo not drawn),-,-,-,-,-,-
